# In PubChem BioAssay (NCI):
# Compounds without any hit were thinned out: in the full panel of roughly 83,000, 20% have a hit.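 Interpretation: 100, growth as untreated; towards 0, rising growth inhibition; 0, no net growth; 0 to -100, cell death. Compounds scoring below 10 were considered active.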 Values without a mark were called inactive. Activity calls are given as the source filed them.
# Tests used:
# Test in all cases: NCI-60 one-dose screen, 48 h (100 = growth as untreated, 0 = no growth, -100 = all killed)
# Settings in all cases: 10 µM unless noted
# DU-145 prostate = test system: DU-145 prostate
# K-562 leukemia = test system: K-562 leukemia
# MALME-3M melanoma = test system: MALME-3M melanoma
# MDA-MB-231 breast = test system: MDA-MB-231 breast
# RXF 393 renal = test system: RXF 393 renal
# SF-268 CNS = test system: SF-268 CNS
# SF-295 CNS = test system: SF-295 CNS
# SF-539 CNS = test system: SF-539 CNS
# UACC-257 melanoma = test system: UACC-257 melanoma
# M14 melanoma = test system: M14 melanoma
# HCT-15 colon = test system: HCT-15 colon
# HT29 colon = test system: HT29 colon
# SNB-75 CNS = test system: SNB-75 CNS
# SNB-19 CNS = test system: SNB-19 CNS
# U251 CNS = test system: U251 CNS
# PC-3 prostate = test system: PC-3 prostate
# SK-MEL-5 melanoma = test system: SK-MEL-5 melanoma
# UACC-62 melanoma = test system: UACC-62 melanoma
# LOX IMVI melanoma = test system: LOX IMVI melanoma
# SK-MEL-28 melanoma = test system: SK-MEL-28 melanoma
SMILES,growth (DU-145 prostate),growth (K-562 leukemia),growth (MALME-3M melanoma),growth (MDA-MB-231 breast),growth (RXF 393 renal),growth (SF-268 CNS),growth (SF-295 CNS),growth (SF-539 CNS),growth (UACC-257 melanoma),growth (M14 melanoma),growth (HCT-15 colon),growth (HT29 colon),growth (SNB-75 CNS),growth (SNB-19 CNS),growth (U251 CNS),growth (PC-3 prostate),growth (SK-MEL-5 melanoma),growth (UACC-62 melanoma),growth (LOX IMVI melanoma),growth (SK-MEL-28 melanoma)
CCCCOC(=O)c1c(C)[nH]c(/C=C2\N=C(c3ccc[nH]3)C=C2OC)c1C,18.5%,9.48% (active),-56.5% (active),-49.7% (active),-12.6% (active),19.9%,-61.9% (active),-36.2% (active),-12% (active),-18.6% (active),-1.74% (active),1.64% (active),-20% (active),26.6%,1.25% (active),13.9%,-98% (active),-28% (active),-65.8% (active),-14% (active)
CC(C)c1ccc(/C=N/N=C(N)N)cc1,98.9%,19.9%,88.4%,89.3%,89.4%,88.5%,67%,91.8%,77%,84.9%,89.6%,70.6%,76.9%,97.1%,89.7%,48.4%,91.7%,95.8%,83.6%,85.9%
Cc1ccccc1-n1nnc(C(=O)Nc2nc3ccc(F)cc3s2)c1C,66.9%,35.3%,50.6%,82%,65.6%,73%,60.5%,79.9%,55.7%,49.3%,61.1%,73.2%,64%,63.7%,76.8%,47.5%,24.5%,59.2%,75%,57.3%
CC(=O)Nc1ccc(C=Nc2ccc3ccccc3c2)cc1,112%,105%,111%,109%,108%,105%,119%,107%,103%,97%,105%,105%,77.7%,92.9%,113%,96.5%,99.6%,97.2%,114%,108%
CCOc1ccccc1/C=N\Nc1ccc(S(=O)(=O)c2ccc(N/N=C/c3ccccc3OCC)cc2)cc1,109%,87.9%,98%,87.8%,112%,88.3%,92.9%,90.8%,100%,96.9%,82.9%,108%,80.8%,93.5%,94.8%,87%,100%,85%,92.5%,100%
C[C@]12CCc3nc(Nc4ccccc4)sc3C1=CC[C@@H]1[C@@H]2CC[C@]2(C)/C(=N/NC(N)=S)CC[C@@H]12,36.3%,9.46% (active),69.5%,56.3%,-8.56% (active),49.3%,21.2%,37.3%,67.9%,73.1%,-11.6% (active),5.72% (active),35.3%,62.1%,37.3%,26.6%,38.1%,42.6%,69.6%,63.6%
CC1(C)OC2[C@@H](CNC(=O)NC(=O)NC(=O)CI)O[C@@H](n3cnc4c(NC(=O)Nc5ccccc5)ncnc43)[C@H]2O1 (stereo not given in full),105%,4.48% (active),-61.1% (active),58.4%,54.9%,73.4%,84.6%,27.2%,94.7%,69.4%,17.2%,9.35% (active),80.5%,94.6%,95.5%,68.3%,103%,93.8%,-79.4% (active),97.8%
CCN(CCNc1ccc(C)c2sc3cc(Cl)ccc3c(=O)c12)CC(C)O (stereo not given),82.5%,3.01% (active),82.1%,-11.8% (active),-39.2% (active),82.8%,97.3%,59.4%,-61.1% (active),-50.5% (active),-42.8% (active),-28.5% (active),66.5%,58.5%,18%,48.5%,-98.1% (active),-70.3% (active),-83.4% (active),-64.5% (active)
CCOC(=O)c1nn(C2CCCCO2)c2ccc(NC(=O)CN3CCCC3)cc12 (stereo not given),104%,100%,102%,104%,133%,93%,98.5%,95.7%,91.3%,98.2%,106%,111%,79%,95.8%,94.8%,107%,103%,98.5%,97.3%,105%
Cc1cc(NN=C(c2ccc(O)cc2)c2ccc(O)cc2)c([N+](=O)[O-])cc1[N+](=O)[O-],81.8%,99.1%,100%,59.6%,25.7%,53.9%,43.6%,69.5%,42.5%,36.8%,46.3%,91.5%,74.3%,89.3%,49.4%,38.4%,46%,69.1%,25.3%,61.6%
COc1cc(NN=C(c2ccc(O)cc2)c2ccc(O)cc2)c([N+](=O)[O-])cc1[N+](=O)[O-],90.5%,109%,120%,91.9%,-34.4% (active),72.3%,112%,5.64% (active),-14.4% (active),-15.9% (active),35%,98.1%,98.4%,-4.74% (active),40.5%,73.1%,14.3%,73.9%,34.4%,81%
C=C(C)[C@@H]1CC[C@]2(C(=O)NCCNCCNC(=O)OC(C)(C)C)CC[C@]3(C)[C@H](CC[C@@H]4[C@@]5(C)CCC(=O)C(C)(C)[C@@H]5CC[C@]43C)[C@@H]12,53.5% [100 µM],38.1% [100 µM],64.3% [100 µM],-33.8% [100 µM] (active),35.9% [100 µM],49.8% [100 µM],32% [100 µM],50.1% [100 µM],36.9% [100 µM],54.1% [100 µM],50.4% [100 µM],23.7% [100 µM],23.9% [100 µM],47.8% [100 µM],27.9% [100 µM],19.1% [100 µM],-8.44% [100 µM] (active),48.2% [100 µM],39.6% [100 µM],56.3% [100 µM]
CCCCN(CCCC)CC(O)c1ccc(OCc2ccccc2)c2ccccc12 (stereo not given),89.6%,-4.85% (active),58.6%,74.9%,106%,74.5%,48.6%,101%,90.2%,72.2%,69.7%,19.1%,80.4%,96.7%,98.2%,63.6%,101%,95.5%,60.8%,109%
CC1Cc2c(ncnc2-n2cnc3ccccc32)N(C)c2ccccc21 (stereo not given),50.3%,15.5%,64.5%,29.4%,34%,49%,18.9%,17%,53.1%,12.9%,21.6%,0.852% (active),43%,31.5%,23.7%,25.6%,20.8%,30.9%,44.9%,70.4%
